# Values without a mark were called inactive. Records with an inconclusive call do not appear. Entries that show only a call come without a potency. Calls of active or inactive are those of the source. Calls come from the whole dose curve; as a rule, active = well fitted curve in the direction sought with a large enough effect; inconclusive = small, poorly fitted or top-dose-only effect, or another doubt; inactive = no such curve, though single readings can be large; an effect the other way counts as inactive or inconclusive.
# Experiments:
# [1] = target: Cytochrome P450 3A4 (Homo sapiens) (UniProt P08684); experiment: qHTS Assay for Inhibitors and Substrates of Cytochrome P450 3A4 (AID 884); note: nearly all actives have a fitted effect of over 50% in size; note: potency is the fitted concentration of half-maximal effect; for activity change, negative = inhibition: series mostly up to about 57 µM
# Chain of Cytochrome P450 3A4 (Homo sapiens) (P08684 whole entry, looked up): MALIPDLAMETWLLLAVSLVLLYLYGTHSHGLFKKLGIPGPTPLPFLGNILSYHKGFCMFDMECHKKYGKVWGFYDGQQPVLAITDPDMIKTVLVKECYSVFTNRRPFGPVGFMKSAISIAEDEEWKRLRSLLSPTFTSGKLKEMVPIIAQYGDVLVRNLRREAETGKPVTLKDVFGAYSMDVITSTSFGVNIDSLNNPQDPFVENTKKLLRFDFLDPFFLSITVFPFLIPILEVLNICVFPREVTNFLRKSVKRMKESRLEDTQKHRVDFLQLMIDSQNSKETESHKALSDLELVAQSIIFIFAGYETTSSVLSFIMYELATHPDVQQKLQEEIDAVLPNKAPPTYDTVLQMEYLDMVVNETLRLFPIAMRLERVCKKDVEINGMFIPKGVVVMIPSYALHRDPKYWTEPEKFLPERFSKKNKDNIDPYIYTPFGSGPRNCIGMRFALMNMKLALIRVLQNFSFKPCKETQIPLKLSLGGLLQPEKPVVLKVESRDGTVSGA
# In short: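 20 nM human CYP3A4 with 25 uM Luciferin-PPXE (at KM) in 200 mM KPO4, preincubated 10 min with compound; NADPH regeneration started a 60 min RT reaction. Luciferin detected by luminescence, normalized to 57 uM ketoconazole as full inhibition.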
# [2] = target: Cytochrome P450 3A4 (Homo sapiens) (UniProt P08684); experiment: qHTS Assay for Activators of Cytochrome P450 3A4 (AID 885); note: nearly all actives have a fitted effect of over 65% in size; note: potency is the fitted concentration of half-maximal effect
# In short: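 Human CYP3A4 (20 nM) with Luciferin-PPXE at 25 uM (its KM) in 200 mM KPO4; 10 min compound preincubation, then NADPH regeneration and 60 min reaction at RT. Luciferin read by luminescence; normalized to 57 uM ketoconazole full inhibition.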
# [3] = target: Cytochrome P450 2C19 (Homo sapiens) (UniProt P33261); experiment: qHTS Assay for Inhibitors and Substrates of Cytochrome P450 2C19 (AID 899); note: nearly all actives have a fitted effect of over 60% in size; note: potency is the fitted concentration of half-maximal effect
# Chain of Cytochrome P450 2C19 (Homo sapiens) (P33261 whole entry, looked up): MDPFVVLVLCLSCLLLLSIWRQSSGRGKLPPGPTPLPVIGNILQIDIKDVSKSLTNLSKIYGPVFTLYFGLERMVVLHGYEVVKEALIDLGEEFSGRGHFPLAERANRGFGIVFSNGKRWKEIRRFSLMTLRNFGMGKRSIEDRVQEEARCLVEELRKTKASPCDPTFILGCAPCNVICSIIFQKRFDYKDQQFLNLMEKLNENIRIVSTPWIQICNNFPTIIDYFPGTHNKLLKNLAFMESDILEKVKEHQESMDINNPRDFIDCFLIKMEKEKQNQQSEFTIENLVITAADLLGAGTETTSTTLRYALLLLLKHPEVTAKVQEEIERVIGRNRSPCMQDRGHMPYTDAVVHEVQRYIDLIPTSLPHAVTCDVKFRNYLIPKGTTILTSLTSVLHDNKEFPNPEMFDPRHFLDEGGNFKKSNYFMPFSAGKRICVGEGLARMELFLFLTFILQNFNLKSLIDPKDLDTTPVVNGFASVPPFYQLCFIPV
# In short: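 5 nM human CYP2C19 with 10uM Luciferin-H EGE (at KM) in 50mM KPO4, compound preincubated 10 min at 37C, then NADPH regeneration for 60 min at 37C. Luciferin read by luminescence after detection reagent; normalized to 57uM ketoconazole as full inhibition.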
# [4] = Confirmation and Secondary Assay for Modulators of Hemoglobin Beta Chain Splicing at IVS2 654 locus (AID 910);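 note: HeLa cells stably carrying EGFP split by mutant beta-globin IVS2-654 intron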
# In short: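 HeLa cells stably expressing EGFP interrupted by β-globin IVS2-654 intron, seeded overnight in Opti-MEM/2% FCS, then treated 2 days at 37 °C. Restored splicing read as total peak GFP intensity per well by laser scanning cytometry (488 nm excitation, 500–520 nm emission); 500 nM antisense PNA as control.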
# [5] = Confirmation and Secondary Assay for Modulators of Hemoglobin Beta Chain Splicing at IVS2 705 locus (AID 930);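 note: HeLa cells stably expressing the EGFP-705 splicing reporter; series mostly up to about 46 µM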
# In short: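 HeLa cells stably carrying EGFP interrupted by mutant beta-globin IVS2-705 intron (CMV-driven) were seeded at 500 cells/well, treated next day with compound for 2 days at 37C; corrected splicing restores EGFP, read as total peak GFP intensity per well.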
# [6] = target: Alpha-galactosidase (Coffea arabica) (UniProt Q42656); experiment: Counterscreen for Glucocerebrosidase Inhibitors: qHTS Assay for Coffee Bean alpha-Galactosidase at pH 4.5 (AID 957); note: series mostly up to about 77 µM
# Chain of Alpha-galactosidase (Coffea arabica) (Q42656 whole entry, looked up): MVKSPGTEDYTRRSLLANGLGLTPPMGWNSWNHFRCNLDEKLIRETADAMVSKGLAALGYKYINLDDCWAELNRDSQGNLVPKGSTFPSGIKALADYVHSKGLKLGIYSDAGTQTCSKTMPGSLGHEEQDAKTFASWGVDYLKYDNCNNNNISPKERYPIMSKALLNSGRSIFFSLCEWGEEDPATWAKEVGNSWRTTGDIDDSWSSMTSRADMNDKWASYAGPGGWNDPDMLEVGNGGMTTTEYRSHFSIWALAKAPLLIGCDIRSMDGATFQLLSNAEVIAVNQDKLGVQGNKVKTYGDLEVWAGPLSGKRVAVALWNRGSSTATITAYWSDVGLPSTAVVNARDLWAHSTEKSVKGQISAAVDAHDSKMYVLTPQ
# In short: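 Coffee bean enzyme (2 nM) with 80 uM 4-methylumbelliferyl alpha-D-galactopyranoside in 50 mM citric acid, 0.005% Tween-20, pH 4.5, 20 min at room temperature; compounds 0.7 nM–77 uM. Stopped at pH 10, fluorescence 365/440 nm; AC50 from Hill fits.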
# [7] = target: Alpha-galactosidase (Coffea arabica) (UniProt Q42656); experiment: Counterscreen for Glucocerebrosidase Inhibitors: qHTS Assay for Coffee Bean alpha-Galactosidase at pH 5.9 (AID 998)
# In short: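 Green coffee bean enzyme (2 nM) with 4-methylumbelliferyl alpha-D-galactopyranoside (80 uM) in 50 mM citric acid, 0.005% Tween-20, pH 5.9, 20 min at room temperature; compounds 0.7 nM–77 uM. Stopped at pH 10, fluorescence Ex365/Em440; Hill-fit AC50.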
# [8] = target: Cytochrome P450 2D6 (Homo sapiens) (UniProt P10635); experiment: qHTS Assay for Inhibitors and Substrates of Cytochrome P450 2D6 (AID 891); note: nearly all actives have a fitted effect of over 60% in size; note: potency is the fitted concentration of half-maximal effect;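 for activity change, negative = inhibition: luciferin methyl ether substrate demethylated by CYP2D6 with NADPH regeneration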
# Chain of Cytochrome P450 2D6 (Homo sapiens) (P10635 whole entry, looked up): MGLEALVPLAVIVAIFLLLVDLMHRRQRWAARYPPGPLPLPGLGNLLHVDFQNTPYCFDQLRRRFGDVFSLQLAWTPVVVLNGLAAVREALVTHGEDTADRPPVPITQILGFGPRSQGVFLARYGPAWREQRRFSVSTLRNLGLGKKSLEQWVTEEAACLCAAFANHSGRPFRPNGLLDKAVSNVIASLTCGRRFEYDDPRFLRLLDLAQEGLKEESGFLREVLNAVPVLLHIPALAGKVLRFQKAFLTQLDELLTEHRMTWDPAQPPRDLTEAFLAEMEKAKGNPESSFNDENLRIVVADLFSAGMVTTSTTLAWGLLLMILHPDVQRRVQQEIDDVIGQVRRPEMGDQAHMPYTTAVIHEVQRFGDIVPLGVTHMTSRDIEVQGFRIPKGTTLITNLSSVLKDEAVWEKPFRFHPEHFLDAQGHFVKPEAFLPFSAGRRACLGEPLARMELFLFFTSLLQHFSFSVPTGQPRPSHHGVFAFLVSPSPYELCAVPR
# In short: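 Human CYP2D6 (5 nM) with 30 uM Luciferin-ME EGE (at Km) in 100 mM KPO4, compound preincubated 10 min, then NADPH regeneration system for 60 min at room temperature. Luciferin read by luminescence; normalized to 1.43 uM quinidine.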
smiles,measurement,setting,value
C[C@@]12CC[C@@H]3[C@@H](CC[C@H]4C[C@@H](O)CC[C@]43C)[C@H]1CC[C@@H]2c1cc(C(F)(F)F)n[nH]1,"activity change, negative = inhibition",[1],103% [at 11.4 µM]
same,Potency,[2],2510 nM (active)
same,Potency,[3],2510 nM (active)
CCCCCCCCCCCCCC(=O)OC1C(C)[C@@]2(O)C(C=C(CO)C[C@]3(O)C(=O)C(C)=C[C@H]23)[C@@H]2C(C)(C)[C@]12OC(C)=O (stereo partly specified),Potency,[1],inactive
same,Potency,[4],inactive
same,outcome,[5],inactive
CC(=O)Oc1ccc2c(c1)CCC1C2CC[C@]2(C)C(OC(C)=O)CCC12 (stereo partly specified),Potency,[2],inactive
CCC(C)C(=O)OC1C[C@@]2(C)C(c3ccoc3)OC(=O)CC23OC2(C)OC34C(OC(=O)C(C)C)[C@]3(O)C(OC(=O)C5(C)OC5C)[C@]5(C)CC3(O)[C@](C)(C5CC(=O)OC)C14O2 (stereo partly specified),Potency,[1],2510 nM (active)
same,Potency,[2],inactive
same,Potency,[4],inactive
same,outcome,[5],inactive
CCN(CC)c1ccc2c(C)cc(=O)oc2c1,Potency,[2],inactive
COc1cc(C(=O)OC2CC[C@]3(C)C4CCC5[C@]6(O)CC(O)[C@]7(O)C(CN8CC(C)CCC8[C@]7(C)O)[C@]6(O)C[C@@]53O[C@]24O)cc(OC)c1OC (stereo partly specified),Potency,[2],inactive
COC(=O)[C@@H]1C[C@@]2(O)[C@H](O)[C@H](O)[C@H](O)C[C@H]2N1Cc1cccnc1,Potency,[2],inactive
COC(=O)NC/C=C\c1nc(CC/C=C\C(=O)O[C@H]2C[C@H]3CC(=O)O[C@@H](/C=C\CC(C)C)C[C@@H]4CC[C@H](C)[C@H](C[C@@H](OC)C[C@H](C2)O3)O4)co1,Potency,[1],5010 nM (active)
same,"activity change, positive = activation",[2],-81.2% [at 11.4 µM]
same,"activity, negative = inhibition",[3],68.9% [at 11.4 µM]
Cc1ncc(CN2CC=C(c3ccccc3)CC2)c(N)n1,Potency,[2],inactive
CC(C)CC(N)C1(c2ccc(Cl)cc2)CCC1 (stereo unspecified),Potency,[1],1580 nM (active)
same,Potency,[2],inactive
CN(C)C1C(=O)C(C(N)=O)=C(O)[C@@]2(O)C(=O)C3=C(O)c4c(O)cccc4[C@](C)(O)C3C(O)C12 (stereo partly specified),Potency,[1],inactive
same,Potency,[4],inactive
same,outcome,[5],inactive
COc1cc2c(cc1OC)[C@@H]1C(=O)c3ccc(OC)c(CC=C(C)C)c3OC1CO2 (stereo partly specified),Potency,[1],3160 nM (active)
same,Potency,[4],inactive
same,outcome,[5],inactive
CC(=O)Oc1ccc(/C=C/c2cc(OC(C)=O)cc(OC(C)=O)c2)cc1,Potency,[1],10000 nM (active)
same,Potency,[2],inactive
same,Potency,[4],inactive
same,outcome,[5],inactive
COC(=O)[C@H]1C(=O)c2ccccc2O[C@@](C(=O)OC)(c2ccccc2)[C@@H]1c1ccccc1,Potency,[1],3980 nM (active)
same,"activity change, positive = activation",[2],-63.3% [at 11.4 µM]
OC[C@@H]1O[C@@H](n2cnc3cncnc32)[C@@H](O)[C@H]1O,Potency,[1],inactive
same,outcome,[6],inactive
same,outcome,[7],inactive
CC(C)=CCCC1(C)C=Cc2c(O)c3c(c(CC=C(C)C)c2O1)OC12C(CC4CC1C(C)(C)OC2(C/C=C(/C)C(=O)O)C4O)C3=O (stereo unspecified),Potency,[1],inactive
same,Potency,[4],inactive
same,outcome,[5],inactive
CN1[C@@H]2CC[C@H]1CC(NC(=O)c1nn(C)c3ccccc13)C2 (stereo partly specified),Potency,[1],inactive
same,outcome,[6],inactive
same,outcome,[7],inactive
CC[C@]1(O)CC(O[C@@H]2CC(N(C)C)C(O)C(C)O2)c2c(cc3c(c2O)C(=O)c2c(O)ccc(O)c2C3=O)C1C(=O)OC (stereo partly specified),Potency,[1],inactive
same,Potency,[4],inactive
same,outcome,[5],inactive
c1ccc(CN2CCC3(CCc4ccccc43)CC2)cc1,Potency,[1],inactive
same,Potency,[8],6.3 nM (active)
same,Potency,[3],2510 nM (active)
COC(=O)[C@H]1C[C@H]2CC[C@H](O)C[C@H]2N1CC1CC1,Potency,[2],inactive
O=C1c2ccccc2-c2cc([N+](=O)[O-])c([N+](=O)[O-])cc21,Potency,[1],501 nM (active)
same,Potency,[8],3160 nM (active)
same,Potency,[3],398 nM (active)
COc1cc2c(cc1OC)C1C(=O)c3c(cc4c(c3O)C=CC(C)(C)O4)OC1CO2 (stereo unspecified),Potency,[1],15800 nM (active)
same,Potency,[2],inactive
O=C(OCC1CO1)C1CCCCC1C(=O)OCC1CO1 (stereo unspecified),Potency,[2],inactive
COC(=O)[C@H]1[C@@H](c2ccccc2)[C@@]2(c3ccccc3)Oc3ccccc3[C@@]1(O)[C@@H]2O,"activity change, positive = activation",[2],-40.9% [at 11.4 µM]
same,"activity change, negative = inhibition",[8],40.2% [at 11.4 µM]
C[C@@H]1Cc2ccccc2N1NC(=O)c1ccc(Cl)c(S(N)=O)c1 (stereo partly specified),Potency,[2],inactive
CC(=O)[C@]1(O)CC[C@@H]2[C@H]3C[C@@H](C)C4=CC(=O)CC[C@@]4(C)[C@H]3[C@@H](O)C[C@]21C,"activity change, positive = activation",[2],-33% [at 11.4 µM]
Cc1ccc(N)cc1[N+](=O)[O-],Potency,[2],inactive
CC(=O)c1c(O)c(C)c(O)c2c1OC1=CC(=O)C(C(C)=O)C(=O)C12C (stereo unspecified),Potency,[2],inactive
O=C(O)c1cc2c(cc1S(=O)(=O)O)[C@H]1[C@@H]([C@H]3[C@H]2[C@@]2(Cl)C(Cl)=C(Cl)[C@]3(Cl)C2(Cl)Cl)[C@]2(Cl)C(Cl)=C(Cl)[C@@]1(Cl)C2(Cl)Cl,"activity change, positive = activation",[2],-41.4% [at 11.4 µM]

# From PubChem BioAssay (NCATS)
